Test results taken from the supplement of paper PMC3334620.
Whole data set: some 33,000 sequences, median “E-score (-0.5 to 0.5)” near -0.016, cut for the highest 2% near 0.3. The entries come from a sample that favours the highest values as a whole.

target: T1, Yer184c (UniProt P39961); assay: PBM E-score (8-mer binding enrichment) (E-score (-0.5 to 0.5)); higher = stronger / more preferred TF binding; settings: protein concentration: 100 nM; construct: GST-full length
T1 sequence: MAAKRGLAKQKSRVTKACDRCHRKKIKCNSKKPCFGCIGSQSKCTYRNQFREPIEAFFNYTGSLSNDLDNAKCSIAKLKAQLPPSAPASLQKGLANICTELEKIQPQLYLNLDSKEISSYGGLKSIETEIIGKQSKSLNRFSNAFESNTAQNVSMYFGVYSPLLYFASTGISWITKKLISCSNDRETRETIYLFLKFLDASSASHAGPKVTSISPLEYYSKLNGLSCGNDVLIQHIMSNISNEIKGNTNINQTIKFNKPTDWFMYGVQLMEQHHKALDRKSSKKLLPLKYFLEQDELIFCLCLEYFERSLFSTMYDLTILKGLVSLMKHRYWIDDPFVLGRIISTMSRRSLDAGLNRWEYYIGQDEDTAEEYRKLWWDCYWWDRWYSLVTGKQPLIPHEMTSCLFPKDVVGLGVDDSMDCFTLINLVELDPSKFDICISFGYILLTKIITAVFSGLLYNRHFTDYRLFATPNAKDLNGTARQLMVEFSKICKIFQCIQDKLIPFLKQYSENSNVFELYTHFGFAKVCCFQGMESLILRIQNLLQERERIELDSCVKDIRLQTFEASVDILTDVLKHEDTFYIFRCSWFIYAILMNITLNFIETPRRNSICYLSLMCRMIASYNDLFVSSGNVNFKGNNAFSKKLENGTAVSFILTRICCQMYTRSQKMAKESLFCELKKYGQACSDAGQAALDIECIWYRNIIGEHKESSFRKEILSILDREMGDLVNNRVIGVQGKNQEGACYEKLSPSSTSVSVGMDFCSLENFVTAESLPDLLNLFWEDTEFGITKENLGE
Method in brief: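 Each ungapped eight-base word and its reverse complement, pooled, received an E-score from the Universal PBM Analysis Suite. Underlying scans, normalised with masliner, recorded fluorescent anti-GST bound to GST-tagged yeast transcription factors. These were applied at about 100-200 nM to universal all-10-mer Agilent arrays double-stranded by primer extension.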

Sequence	PBM E-score
GCGCGGCC	0.177
ACAGCGGC	-0.0827
TCGAAAAA	0.169
GGGCCTTA	-0.209
TATTAAAA	0.318
ACGGAACC	0.329
GAGGTCGA	-0.158
GAATCGGA	0.318
ACTTGCCG	0.142
GCTACCGA	0.0575
AAAGGCAT	0.141
ACTCTCGA	-0.0924
TCAACACA	0.179
AGCGCCGA	0.357
GACTCCGA	-0.0256
ATCCGGAA	0.418
CGGATCCC	0.171
GAGCCCGC	-0.212
CCGCGCGC	0.154
CAAACAGC	-0.0581
GTCCGAAC	0.23
AACGCCGC	0.116
ACAACCCG	0.0761
TCGGCTAA	0.313
AAATATAT	0.305

Sequence	PBM E-score
CCCGCTCA	-0.141
AGTCGGAA	0.245
CTGGCTAC	-0.13
ACGGAAAC	0.306
AACCGGGA	0.188
GGTATAAA	0.16
TAATCATA	0.157
CCACAGTA	-0.1
ATAATTAT	0.386
AAATTGCC	0.168
CATGAGAC	-0.0666
AGCGGAAA	0.27
AGTTCCGG	0.374
CCGGTCCC	0.0884
CGCGCCGA	0.256
ATAGTGAC	-0.0492
CGGGACGC	-0.0137
GCGGAACA	0.237
AACCGCGA	0.225
CGAACACC	0.0223
ATTTTAAA	0.331
AATCGGGT	0.173
CCCACGGA	0.157
CACACCGG	0.0348
AGGAAAAA	0.168

Sequence	PBM E-score
GATTTGTA	0.103
ATGGCCCC	-0.162
ACGGCCCA	-0.0167
GCTCGGCA	0.288
CACGGCAG	0.0946
GAATAGGA	0.0511
AGGCTAAA	-0.0661
ATCCGGGC	0.363
AGCCGGGA	0.311
ATCTAGCC	0.00276
AAGTTCCT	0.0951
AGAGACAT	-0.0279
CCACAAGA	0.0207
CCGCCGGA	0.316
AAGGCCCG	-0.093
AATCGGAC	0.152
CTCTCCGA	0.149
CAGCCGGG	0.127
CGCGGAGC	0.171
ACCGCCGG	0.291
GCGGGGAA	-0.0187
ATTGGTGG	-0.0975
GCATCCCC	-0.168
ATAGCCGG	0.388
GACGGATA	0.125

Sequence	PBM E-score
GGAGGGCC	-0.308
AGTAGCTC	-0.00154
ACATCCGG	0.397
CGGCTTCC	0.198
ATATAACC	-0.0755
ATAATTAA	0.323
GGGTTAAA	-0.0167
AGCCGATA	0.142
TCTATGAA	0.112
TGGTTGAA	-0.0916
AATTTTAC	0.176
GCGCCGTA	0.247
AGGCTTTA	-0.154
CGCAACGA	0.0385
GAGCCGTA	0.307
CGGAATTA	0.352
GCGGCGCC	0.299
TCCAGGCA	-0.15
ATCAGGAT	0.115
AACTCCGC	-0.0142
AAGAAATA	0.163
CCCTTTGA	-0.266
GCCGGCAC	0.422
AAGAAATT	0.346
AATTGACA	0.0558

Sequence	PBM E-score
ACCGGAGC	0.247
AAAATTAG	0.227
AAGGCCGA	0.338
GGGACGAA	0.0852
GCCGGTAA	0.346
ACAATTGT	0.097
CCACGGAC	-0.00729
ACTCCGGC	0.326
CAGTAAAG	-0.177
AAACGGAA	0.403
AGTCTTCA	-0.0522
TAGGATCA	-0.0016
ATCTCGGG	0.219
CTCCGGGA	0.205
GACAGAGC	-0.128
CAACCGGC	0.323
ACCGCGGA	0.314
GATGAGCA	0.0238
CTCCGAAA	0.266
GCGGCTCA	0.2
GCCGTAGC	0.045
GGACCACC	-0.116
CGGGTTGC	0.118
CGAGCTCA	0.144
GCGGCTGA	-0.0974

Sequence	PBM E-score
TCCGGGAA	0.37
GCCCGGCC	0.242
CCATACCA	-0.145
TTCAAAAA	0.228
CCAGCGGG	0.134
TGGCCGAA	0.295
GCGATCAC	-0.19
AACAACCT	-0.0961
CCGGGAAA	0.35
ACGCCGAC	0.198
ACCGGCCC	0.13
CCCATTCC	-0.258
AGCGGATC	0.204
CCGTTCCA	0.0249
GAGCCGCA	0.0573
CTTTCGGC	0.201
CGCGGCCC	0.0857
AACGATAA	0.0408
CCGGTAAG	0.369
GAACGGAA	0.267
AGGGCCCG	0.0448
ACTTCGGG	0.0741
AGACCGGC	0.128
TGTCCGAA	0.334
ATACGCTA	0.0126

Sequence	PBM E-score
ATGCCCCG	-0.139
CCTCGGCA	0.367
GCTGTGCC	-0.0243
AGGAACTA	-0.103
CCTGTAGA	-0.094
GTGGCCAC	-0.0584
AGTGAGCA	-0.0113
CGGGACCG	0.31
CAGCCGCC	0.0636
GCGAACAA	0.246
ATTTAGTA	0.328
AATCGGCA	0.289
GCCGCGCA	0.0353
AAGGGCCC	-0.28
TGCAAAAA	0.00535
GGTCTTAA	-0.104
TCCCGGGA	0.337
CCGAAATA	0.34
ATCCGTAC	0.195
CGGGCCCA	0.0473
AATTATCC	0.116
CGCGGATA	0.317
GGCCGGAA	0.338
CGCGGCCG	0.251
AAACGGAT	0.313

Sequence	PBM E-score
CTACATAG	0.0225
GCCAACCA	-0.155
CTCCGTAA	0.0982
GATTCCGC	0.0917
CCCCGAAC	-0.00623
AAATATCA	0.124
AGGGATGA	-0.133
AAAATTAC	0.127
ACGGACTC	0.0365
ACGGGATC	0.0948
CTAGAACC	-0.00303
ACTTCTCG	0.17
ATGCCAAT	-0.0596
AGGTCGGG	-0.168
ACCAGACT	-0.0238
ACTTGCCA	-0.078
CGTAGAGA	-0.0444
ATCGGCCA	0.125
CGCAGTGC	-0.204
TCGTACCA	0.099
TTACCGAA	0.336
ATAACGGA	0.278
CGGGAAAG	0.138
TGGATCAA	-0.0363
AAAGCCGA	0.174

Sequence	PBM E-score
GCTGTTAC	-0.0967
CAGGATAA	-0.0581
CAGTCTCG	-0.0905
AATATTAT	0.293
GCCGCTCA	-0.0363
GGACCCAA	-0.081
GATGGATA	0.0331
TGGCTAAA	0.0133
CCTAATGC	-0.233
ATCGGATC	0.298
GACGGCAA	0.148
ATTCCGGC	0.393
AATTAATA	0.407
ACGCCGGG	0.21
AGAACAGA	0.0872
GCAGAGCA	0.0245
GGTGCAGA	-0.206
ATACCGAT	0.11
GTTCTGGA	0.0262
ACTCTCGC	-0.169
ACATCCGA	0.346
CCGATGCA	0.157
AAGGATAT	0.0287
AAAATCCA	-0.0451
CCGGACTA	0.273

Sequence	PBM E-score
GCCGGCGA	0.311
CCGGATGA	0.335
GTTTTACA	-0.015
GGGCCGAA	0.243
GCGAGAAA	-0.0014
GAAAGAGC	-0.0552
ACGGCCAA	0.192
AGAGCTCA	-0.142
CCTTCGGC	0.219
GGCGCCGA	0.337
CCGAACCC	0.0527
CCGGGCCG	0.429
CAATAGAG	-0.242
ATACTGCG	-0.0752
AATCCGCT	-0.0489
AGTAATAT	0.338
AGGATCAA	0.14
ATCCCGGA	0.274
ATCGCCGG	0.39
AGCCGAGA	0.326
ACCGTGAG	-0.158
GTGAGGGA	-0.252
ATTTCTCA	0.099
CCGGATTC	0.33
CCCGGAAC	0.298

Sequence	PBM E-score
CCCGGCCC	0.161
ACTTCCGA	0.285
CGGAACGC	0.241
GAGGCCCA	-0.319
ATTGCCGC	0.162
TAGAAATA	0.126
CCGGAGTC	0.235
ACCGGCCT	0.0901
AGCCGACT	-0.00308
ACGGAACA	0.303
CCTTGCCG	0.124
CCGCCGCA	0.0998
TTCCGAAA	0.37
GGGTAAAA	0.143
CCCGAGAC	0.0787
ACCGGAAA	0.376
CGGATCCA	0.263
ACGAAATA	0.11
CCACCACA	-0.093
ATGCTGGG	-0.0916
ACCTTTTC	-0.076
AGCGCCGG	0.351
CGGTTAAG	0.269
CAACTGAC	-0.106
CATCGAAG	-0.0421

Sequence	PBM E-score
CATTCGGA	0.338
GCGCCGAC	0.206
CTTTATTC	0.0145
CAAATTTA	0.119
CGGCCACA	0.194
CGGCATTA	0.416
ATCTCCGC	0.14
TTAATTAA	-0.041
ATCACGGG	-0.164
GCTCTTCA	-0.187
ATTTTCCG	0.4
CCTCGGAA	0.28
ATCGGTCC	0.0402
ACTTCGGA	0.337
TCTCGGAA	0.334
GTTCCGCA	0.268
GCTCCGTA	0.205
CGGATATA	0.389
ACTCCGGG	0.265
GATCGGGC	0.00638
CAAGCAGC	-0.149
AGGCCTTC	-0.0978
GCTAACCA	-0.0625
GCCGGCTA	0.266
CTATCCGA	0.119

Sequence	PBM E-score
AACAAACT	0.277
GGGCAACC	-0.121
ATAGTGCA	0.104
GTATCCTA	-0.0431
TTCAAGAA	0.312
CCCGCGGG	0.3
CGGCGCCG	0.443
ACCGGGAT	0.256
ATCAAGTG	-0.132
ATCCGGCG	0.321
CCTCCCCG	-0.0343
CTTCAAGA	0.171
GCCGAGGA	0.335
AGATTCCT	-0.215
ATCGGACA	0.303
CCGGAAGA	0.344
GGGCCGGA	0.244
ACGGCAAA	0.211
GCCGGTGA	0.235
CTGCCGCA	-0.117
AGCACCAT	-0.291
AGAGATCC	-0.00438
CGTCCGAA	0.239
CTTCCGGA	0.402
CGAGCCCC	-0.186

Sequence	PBM E-score
CGTCTACC	0.0232
AACGGATG	0.197
ATTTATCC	0.314
GCGGAAAC	0.0908
CCGGACAG	0.324
CAGCCGCA	-0.134
ACAATCGC	0.0673
ATTCTCGC	-0.192
CGAGGTTA	-0.00293
CCATCCGA	0.0749
ACCGAACG	0.235
GCGCAAGA	0.188
AGGCGGAA	0.195
CCAGACCC	-0.262
ACGGAAGC	0.274
AGGGACTG	-0.316
CAACGGAG	0.0267
GGGAATAC	0.0278
CCGTTCCG	0.304
